# Methyltransferases = Primary Screen for Target Class Profiling of Small Molecule Inhibitors of Methyltransferases. 25,000 tested, 3.9% active. purified enzyme, MTase-Glo SAH luminescence; stronger effect = lower value. calls only at 40 µM. AID 1745853, 2022; call rule not given here
#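 Each enzyme was assayed with SAM and its substrate. SAH formation detected by MTase-Glo luminescence; single-point 40 uM screen[…].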
# MTase-Glo ctr = Counterscreen for Target Class Profiling of Small Molecule Inhibitors of Methyltransferases | 180 tested, 6% active | Potency, µM (titrated, usually from 57.3 µM), most hits filed as inhibitors | shares compounds with Methyltransferases | MTase-Glo coupled enzymes, SAH conversion luminescence, no MTase; active means well fitted inhibition curve with a large enough effect
# Calls only; n = inactive; + = active, no number. This excerpt belongs to a sample that is enriched for hits.
SMILES,Methyltransferases,others
CCC(C)NC(=O)c1ccc2c(=O)n(C(C)C)c3nn(CC(=O)Nc4ccc(C(C)C)cc4)c(=O)n3c2c1 (stereo not drawn),n,
COC(=O)c1ccc2nc(C[C@@H]3C[C@@H](C(C)C)[C@H](CNC(=O)c4cccnc4)C=C3C)[nH]c2c1,n,
CC(C)CNC(=O)C1CCCN(c2ccnc3ccnn23)C1 (stereo not drawn),n,
COCCN1C(=O)c2cc3sccc3n2CC1(C)C(=O)NC1CCCCCCC1 (stereo not drawn),n,
C=C1C(=O)OC2/C=C(\C)CC/C=C(\C)CC(OC(C)=O)C12 (stereo not drawn),n,
Fc1ccccc1-c1noc(NCCc2ccc(Cl)cc2)n1,n,
Cc1ccc(CN2C(=O)c3nc4ccccc4n3CC2(C)C(=O)NC2CCCCC2)cc1 (stereo not drawn),n,
CN1C(=O)c2cc(C(=O)NCc3cccc(F)c3)nn2CC1(C)C(=O)NCc1ccccc1 (stereo not drawn),n,
Cc1c(C(=O)N2CCC(C(=O)N3CCN(c4ccccc4)CC3)CC2)oc2cc3sc(N(C)C)nc3cc12,n,
CC(C)c1ccc(NC(=O)c2cc3n(n2)CC(C)(C(=O)NC2CCCCC2)N(C)C3=O)cc1 (stereo not drawn),n,
Cn1c(=O)c2ccnn2c2ccc(C(=O)NCC3CCN(Cc4ccccc4F)CC3)cc21,+,MTase-Glo ctr=n
CCNc1ncc(CN2CCN(c3ccncc3)CC2)cn1,+,MTase-Glo ctr=n
CCCn1c(=O)c2ccccc2n2c(=O)n(CC(=O)c3ccc(OC)cc3)nc12,n,
Cc1ccsc1C(=O)NC1CCN(c2cc(-c3ccc(F)cc3)[nH]n2)C1 (stereo not drawn),n,
CC(C)CCn1c(=O)c2ccc(C(=O)NC(C)C)cc2n2c(=O)n(CC(=O)c3ccc(F)cc3F)nc12,n,
CC1(C(=O)NC2CCCC2)Cn2c(cc3ccccc32)C(=O)N1Cc1ccc2c(c1)OCO2 (stereo not drawn),n,
CC(=O)OC1C[C@@]2(C)[C@@H](CC[C@@H](C)[C@]23Cc2c(O)cc4c(c2O3)CNC4=O)C(C)(C)[C@@H]1O (stereo partly drawn),n,
COC(=O)Nc1nc2ccc(C(=O)c3cccs3)cc2[nH]1,n,
O=[S+]1([O-])NC2(CCCN(Cc3c(F)cccc3Cl)C2)COc2ccccc21 (stereo not drawn),+,MTase-Glo ctr=n
CC1=CC(=O)C2C(C)(C)CC(O)CC2(C)C1CO (stereo not drawn),n,
CCn1cc(CN2CCN(C(=O)c3cccs3)CC2)ccc1=O,+,MTase-Glo ctr=n
CCN1CCN(C2(C(=O)NCCC3CCCCO3)Cc3ccccc3C2)CC1 (stereo not drawn),n,
O=C(Cn1nc2n(Cc3ccccc3)c(=O)c3ccccc3n2c1=O)NCc1ccccc1Cl,n,
Cc1cnccc1NCCn1ccnc1-c1cc2n(n1)CCCNC2,+,MTase-Glo ctr=n
O=C1NC2(CCN(Cc3ccccc3)C2)COc2ccccc21 (stereo not drawn),n,
SMILES,Methyltransferases,others
COCCCN1C(=O)c2c(NC(C)=O)c3cc(OC)ccc3n2CC1(C)C(=O)NC1CCCCCC1 (stereo not drawn),n,
CNc1nccnc1-c1cccc(CN2CCOCC2)c1,n,
COc1ccc(S(=O)(=O)NC[C@H]2Cn3c(-c4ccc(Cl)cc4)cnc3CO2)cc1,+,MTase-Glo ctr=n
COc1ccc(OC)c2c1cc1n2CC(C)(C(=O)NC2CCCC2)N(Cc2ccccc2F)C1=O (stereo not drawn),n,
CC(C)Cn1c(=O)c2ccc(Cl)cc2n2c(SCC(=O)Nc3ccccc3F)nnc12,n,
COc1cccc(Nc2cc3c(cn2)CN(Cc2cccnc2)CCN3)c1,+,MTase-Glo ctr=n
COc1ccc(OC)c(S(=O)(=O)N2CCCN(C)c3ccccc32)c1,n,
CCCCN1C(=O)c2cc(C(=O)NCc3ccc(C)cc3)nn2CC1(C)C(=O)NC1CCCC1 (stereo not drawn),n,
O=C(NC1CCCC1)c1ccc2c(c1)n(Cc1cccc(F)c1)c(=O)c1ccnn12,n,
COc1ccc(NC(=O)CSc2nnc3n(CC(C)C)c(=O)c4ccccc4n23)cc1,n,
O=C(Cc1ccc(-c2ccccc2)cc1)NC1CCC1,n,
CC(C)C1(O[C@@H]2O[C@H](CO)[C@@H](O)[C@H](O)[C@H]2O)CC=C(CO)CC1 (stereo partly drawn),n,
COc1ccc(C2(O)c3c(ccc4c3OC(C)(CCC=C(C)C)C=C4)NC(=O)C2OC)cc1 (stereo not drawn),n,
O=C(c1cnccn1)N1CCN2C(=O)N(C3CCOCC3)C[C@H]2C1,n,
COc1ccc(OC)c(S(=O)(=O)Nc2nc3c(s2)C[C@]2(C)CC[C@@H]4[C@H](OC(=O)[C@H]4C)[C@H]2[C@@H]3C)c1,n,
O=C(NCC1CCN(c2cc(-c3ccccc3)[nH]n2)CC1)c1ccc2nc[nH]c2c1,n,
COc1ccc(CNc2cc3c(cn2)CN(Cc2ccccc2)CCN3)cc1OC,+,MTase-Glo ctr=n
COc1c2c(c(C)c3c1C(=O)OC3)OC1(C)CC(O)C(C(C)(C)O)C(C)(CCC(=O)O)C1C2 (stereo not drawn),n,
CO[C@H](C)[C@H](N)C(=O)N1CCC(c2cc(Cc3ccccc3)[nH]n2)CC1,n,
CCC(C)NC(=O)c1ccc2c(=O)n(C(C)C)c3nn(Cc4ccc(F)cc4Cl)c(=O)n3c2c1 (stereo not drawn),n,
c1ccc(CCc2nc3nccc(-c4cccnc4)n3n2)cc1,n,
CCOC(=O)c1cc2n(n1)CC(C)(C(=O)NC1CCCC1)N(c1cccc(C)c1C)C2=O (stereo not drawn),n,
O=C1COc2ccc(-c3cccc(O)c3)nc2CN1Cc1ccc(C(F)(F)F)cc1,+,MTase-Glo ctr=n
C/C=C(/C)C(=O)O[C@H]1[C@H](OC(=O)/C(C)=C\C)[C@@]23C(CC1(C)C)[C@]1(CCC4[C@@]5(C)CC[C@H](O[C@@H]6O[C@H](C(=O)O)[C@@H](O)[C@H](O[C@@H]7O[C@H](CO)[C@H](O)[C@H](O)[C@H]7O[C@@H]7O[C@@H](C)[C@H](O)[C@@H](O)[C@H]7O[C@@H]7OC[C@@H](O)[C@H](O)[C@H]7O)[C@H]6O[C@@H]6O[C@H](CO)[C@H](O)[C@H](O)[C@H]6O)C(C)(C)C5CC[C@@]4(C)[C@]1(C)C[C@H]2O)O[C@H]3O (stereo partly drawn),n,
CCCn1c(=O)c2ccccc2n2c(SCc3cccc(C)c3)nnc12,n,
SMILES,Methyltransferases,others
CC(C)OCCCNC(=O)c1ccc2c(=O)[nH]c3c(C(=O)NC4CCCC4)sc(=S)n3c2c1,n,
CCN1C(=O)c2cc(C(=O)NCc3cccnc3)nn2CC1(C)C(=O)NC1CCCC1 (stereo not drawn),n,
COc1cc(/C=C/CO)ccc1O[C@@H]1O[C@H](CO)[C@@H](O)[C@H](O)[C@H]1O,n,
C/C=C/C=C/C(=O)N1CC[C@]23c4ccccc4N[C@H]4N(C)c5cccc6c5[C@@]42CCN([C@H]6C2OC2(C)C)[C@H]13 (stereo partly drawn),n,
Cn1c(C(=O)NCCN2CCCCC2)cc2c1CCN(Cc1cccc(F)c1)C2,+,MTase-Glo ctr=n
CCn1cc(CNc2ccc(-c3ccccc3OC)nn2)cn1,n,
OCCN1CCN(CCCN2c3ccccc3Sc3ccc(Cl)cc32)CC1,n,
CC(C)Cn1c(=O)c2ccc(C(=O)NC(C)C)cc2n2c(SCc3ccccc3F)nnc12,n,
CN1CCC(N(Cc2cccs2)c2ccccc2)CC1,n,
Cc1cc(-c2cc3c(cn2)N(C)CCN(C)C3)ccn1,+,MTase-Glo ctr=n
COC(=O)c1cccc(Nc2ncnc3ccc(C)cc23)c1,n,
CCCn1nc2c(c1C)C(c1ccc(OCC(N)=O)c(Cl)c1)CC(=O)N2 (stereo not drawn),n,

# Source: PubChem BioAssay (National Center for Advancing Translational Sciences (NCATS))
